ABHD5 PLIN5 PPI – inhibitors of human ABHD5-perilipin-5 interaction. Q00G26+Q8WTS1. Split G. princeps luciferase complementation, luminescence, 4 h. inhibition, % at 4 µM. hit rate 0.78% among 360,000;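 active = inhibition above the mean inhibition across every tested compound plus 3 SD, cut at about 22% in these data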;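 also: 0% = DMSO only wells and the 100% control is not disclosed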
Target sequence (Q00G26 whole entry, looked up): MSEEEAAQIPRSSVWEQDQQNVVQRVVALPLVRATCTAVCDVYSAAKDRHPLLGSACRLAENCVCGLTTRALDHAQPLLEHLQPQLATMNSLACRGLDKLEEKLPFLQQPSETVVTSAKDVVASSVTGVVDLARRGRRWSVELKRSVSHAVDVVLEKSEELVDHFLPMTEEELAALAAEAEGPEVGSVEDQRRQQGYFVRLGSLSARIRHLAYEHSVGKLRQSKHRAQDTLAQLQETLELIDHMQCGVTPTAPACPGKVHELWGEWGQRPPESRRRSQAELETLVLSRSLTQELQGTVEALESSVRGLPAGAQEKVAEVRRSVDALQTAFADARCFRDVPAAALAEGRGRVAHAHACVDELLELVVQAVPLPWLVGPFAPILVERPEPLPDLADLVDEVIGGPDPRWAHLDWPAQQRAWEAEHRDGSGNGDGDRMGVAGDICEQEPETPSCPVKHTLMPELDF
Target sequence (Q8WTS1 whole entry, looked up): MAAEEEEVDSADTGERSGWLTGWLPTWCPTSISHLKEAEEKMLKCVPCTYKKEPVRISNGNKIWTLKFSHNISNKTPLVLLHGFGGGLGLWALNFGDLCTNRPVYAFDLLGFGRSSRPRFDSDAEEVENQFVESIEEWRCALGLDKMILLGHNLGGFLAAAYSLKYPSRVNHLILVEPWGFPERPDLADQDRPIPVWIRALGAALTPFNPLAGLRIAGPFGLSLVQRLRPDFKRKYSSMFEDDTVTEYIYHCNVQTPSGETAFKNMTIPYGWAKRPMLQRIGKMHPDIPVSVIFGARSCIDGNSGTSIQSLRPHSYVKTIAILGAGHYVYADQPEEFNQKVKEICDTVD
NOD2-RIPK2 inh – NOD2-RIPK2 protein interaction inhibition; O43353; CHO BLA complementation NOD2-RIPK2, CCF4 ratio; inhibition, % at 4.98 µM; hit rate 0.38% among 360,000; AID 624267; in the data active = inhibition above about 21%;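 also: 0% = vehicle only and 100% = reference blocker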
TLR9-MyD88 inh – blocks human TLR9 binding to MyD88 | inhibition, % at 4.98 µM | CHO BLA complementation TLR9-MyD88, CCF4 FRET ratio | hit rate 0.21% among 340,000 | Q9NR96+Q99836;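 active = inhibition above the mean over all tested compounds plus 3 SD, cut at about 21% in these data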;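 also: 0% = DMSO only wells and 100% = clavulanate BLA inhibitor control wells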
TLR4 MyD88 comp – TLR4-MyD88 interaction inhibition in cells | O00206+Q99836 | HeLa CL3-4 TLR4/MyD88 BLA complementation, FRET ratio | inhibition, % at 8.4 µM | hit rate 0.18% among 200,000 | AID 861; in the data active = inhibition above about 25%;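 also: 0% = vehicle and 100% = reference inhibitor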
ABHD5 PLIN5 conf – ABHD5-PLIN5 interaction inhibition, confirmed; shares compounds with ABHD5 PLIN5 PPI; biochemical ABHD5-PLIN5 interaction, luminescence; inhibition, % at 4 µM; hit rate 67% among 2,200; AID 651612; in the data active = inhibition above about 23%;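 also: 0% = DMSO vehicle wells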
HNF4 split-luc – active in HNF4 split-luciferase counter-screen for ABHD5-PLIN5 inhibitors | shares compounds with ABHD5 PLIN5 PPI | HNF4 dimerization, luminescence, biochemical | inhibition, % at 4 µM | hit rate 77% among 2,200 | AID 651674;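 active = mean inhibition across replicate wells exceeding the computed hit threshold, cut at about 13% in these data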;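 also: light from luciferase halves that rejoin when HNF4 fusion proteins dimerize; 0% = DMSO only wells and the 100% control is not given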
* hit, by the source's call. In the library only some 1.2% were active in any assay of this set; here they are far more common.

Results for Nc1c(C(=O)OCC2CCCO2)c2nc3ccccc3nc2n1C1CCCC1 (stereo not drawn) ?
ABHD5 PLIN5 PPI: -3.6; NOD2-RIPK2 inh: 4.1; TLR9-MyD88 inh: 2.0; TLR4 MyD88 comp: 4.0

Results for O=C(c1ccc(-c2ccc([N+](=O)[O-])cc2)o1)N1CCCCCCC1 ?
ABHD5 PLIN5 PPI: 38.6*; NOD2-RIPK2 inh: 3.8; TLR9-MyD88 inh: -5.5; ABHD5 PLIN5 conf: 42.2*; HNF4 split-luc: 32.6*

Results for N#C/C(=C\c1ccc(N2CCOCC2)c([N+](=O)[O-])c1)c1nc2ccccc2[nH]1 ?
ABHD5 PLIN5 PPI: 0.4; NOD2-RIPK2 inh: 9.7; TLR9-MyD88 inh: -9.1; TLR4 MyD88 comp: -0.2

How did Nc1nc(SCC(=O)Nc2ncc(Cl)cc2Cl)n[nH]1 do in these assays?
ABHD5 PLIN5 PPI: -3.1; NOD2-RIPK2 inh: 0.5; TLR9-MyD88 inh: -7.2

What do the screens show for `O=C(NCCCN1CCOCC1)c1sc2cc(Cl)ccc2c1Cl`?
ABHD5 PLIN5 PPI: 5.2; NOD2-RIPK2 inh: -9.6; TLR9-MyD88 inh: 3.0; TLR4 MyD88 comp: 1.5

Results for CN1C(=S)N(c2cccnc2)C(=O)/C1=C\c1ccc(C(C)(C)C)cc1 ?
ABHD5 PLIN5 PPI: 37.8*; NOD2-RIPK2 inh: 3.4; TLR9-MyD88 inh: 4.7; TLR4 MyD88 comp: -2.9; ABHD5 PLIN5 conf: 64.5*; HNF4 split-luc: 54.6*

What do the screens show for `CC(=O)c1ccc(NC(=O)CCOc2cc(C)ccc2C)cc1`?
ABHD5 PLIN5 PPI: 0.6; NOD2-RIPK2 inh: -1.0; TLR9-MyD88 inh: 4.6

What do the screens show for `COc1ccc(C)cc1S(=O)(=O)n1cnc2ccccc21`?
ABHD5 PLIN5 PPI: -1.1; NOD2-RIPK2 inh: 2.7; TLR9-MyD88 inh: -17.9

How did COc1cc(/C=C/C(=O)c2cccc([N+](=O)[O-])c2)cc(OC)c1OC do in these assays?
ABHD5 PLIN5 PPI: 29.6*; NOD2-RIPK2 inh: -1.6; TLR9-MyD88 inh: -4.5; TLR4 MyD88 comp: 5.0; ABHD5 PLIN5 conf: 95.1*; HNF4 split-luc: 92.3*

How did COc1cccc(-c2nn(Cc3ccccc3)cc2CO)c1 do in these assays?
ABHD5 PLIN5 PPI: 5.9; NOD2-RIPK2 inh: -6.6; TLR9-MyD88 inh: -5.1

What do the screens show for `O=c1c2ccccc2sn1-c1ccc(Cl)cc1`?
ABHD5 PLIN5 PPI: 48.1*; NOD2-RIPK2 inh: 11.6; TLR9-MyD88 inh: 18.7; ABHD5 PLIN5 conf: 75.9*; HNF4 split-luc: 117.5*

Results for O=C(/C=C/c1ccccc1F)c1cccc([N+](=O)[O-])c1 ?
ABHD5 PLIN5 PPI: 70.1*; NOD2-RIPK2 inh: 0.1; TLR9-MyD88 inh: 5.2; TLR4 MyD88 comp: 12.7; ABHD5 PLIN5 conf: 100.2*; HNF4 split-luc: 98.5*

How did CCOc1ccc(-c2cn(-c3cccc(SC)c3)c(=O)[nH]2)cc1 do in these assays?
ABHD5 PLIN5 PPI: -9.9; NOD2-RIPK2 inh: -0.9; TLR9-MyD88 inh: 0.4; TLR4 MyD88 comp: 4.3

How did O=C(/C=C/c1cccnc1)c1cccc(O)c1 do in these assays?
ABHD5 PLIN5 PPI: 63.2*; NOD2-RIPK2 inh: 11.6; TLR9-MyD88 inh: -3.5; ABHD5 PLIN5 conf: 81.1*; HNF4 split-luc: 89.8*

Results for COc1cc(CC(=O)OCc2cccc([N+](=O)[O-])c2)cc(OC)c1OC ?
ABHD5 PLIN5 PPI: 1.4; NOD2-RIPK2 inh: -6.3; TLR9-MyD88 inh: 3.8

Results for COCCNc1nc(NCc2cc(-c3ccc(OC)cc3)no2)c2sccc2n1 ?
ABHD5 PLIN5 PPI: 9.9; NOD2-RIPK2 inh: -0.6

Results for O=C1/C(=C/c2c[nH]c3ccccc23)CCC/C1=C\c1c[nH]c2ccccc12 ?
ABHD5 PLIN5 PPI: 30.2*; NOD2-RIPK2 inh: 10.7; TLR9-MyD88 inh: 3.9; TLR4 MyD88 comp: 6.2; ABHD5 PLIN5 conf: 28.9*; HNF4 split-luc: 58.0*

How did CCC1CN(C(=O)N2CCC(C(=O)NCCc3ccc(OC)cc3OC)CC2)c2ccccc2O1 (stereo not drawn) do in these assays?
ABHD5 PLIN5 PPI: 3.4; NOD2-RIPK2 inh: -4.5; TLR9-MyD88 inh: 6.2

Results for Cc1ccc(S(=O)(=O)Nc2nc3ccccc3nc2NCc2ccco2)cc1C ?
ABHD5 PLIN5 PPI: 27.7*; NOD2-RIPK2 inh: -25.5; TLR9-MyD88 inh: 0.2; TLR4 MyD88 comp: -5.8; ABHD5 PLIN5 conf: 14.6; HNF4 split-luc: 26.9*

Results for O=C(O)/C=C/C(=O)c1ccc2c(c1)NC(=O)CO2 ?
ABHD5 PLIN5 PPI: 90.1*; NOD2-RIPK2 inh: 6.4; TLR9-MyD88 inh: 4.6; TLR4 MyD88 comp: 3.2; ABHD5 PLIN5 conf: 90.9*; HNF4 split-luc: 104.8*
